Sampled rows, rich in hits. Any-hit rate of the full collection: about 4.5%.
tim10-1 inh: inhibits growth of tim10-1 mutant yeast; inhibition, % at 20 µM; S. cerevisiae tim10-1 ts strain growth, BacTiter-Glo, 24 h; 2.2% of 330,000 active; AID 463190;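 active means inhibition of at least 40%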;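 further: mutant grown at 25 °C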
PfHsp90 set2: reduces growth (ATP signal) of yeast expressing P. falciparum Hsp90; S. cerevisiae expressing PfHsp90, BacTiter-Glo ATP, 48 h; yeast lacking PDR1 and PDR3 efflux regulators; 0.32% of 310,000 active; AID 504621; inhibition, % at 9.4 µM;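 active means every replicate shows inhibition above about 80%, whatever the replicate mean, limit read from the data; inconclusive means mean inhibition reaches the set limit but some replicate falls short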
SKKanGAS inh: inhibitors of SKKanGAS S. pyogenes growth in kanamycin (SK-promoter or general growth effect) | BacTiter-Glo, 6 h | inhibition, % at 7.5 µM | 1.3% of 300,000 active;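 active means mean replicate score, as percent of positive control median, at least 50; inconclusive means mean below 50 but one replicate at or above 50; inactive means mean and every replicate below 50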;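 further: strain carries kanamycin resistance gene driven by streptokinase promoter and grows in 40 µg/ml kanamycin; loss of luminescence reflects streptokinase promoter inhibition or plain growth inhibition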
NLRP3 yeast inh: blocks the NALP3 inflammasome reconstituted in yeast; Yeast reconstituted NLRP3/ASC/caspase-1, beta-gal luminescence, 24 h; inhibition, % at 10 µM; 0.39% of 330,000 active; AID 2825;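 active means inhibition of 50% or more; inactive means inhibition below 50%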
tim23-1 inh: growth inhibitors of tim23-1 mutant yeast; 1.3% of 330,000 active; S. cerevisiae tim23-1 growth, BacTiter-Glo luminescence, 24 h; AID 463212; inhibition, % at 20 µM;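 active means growth inhibition of the mutant yeast at or above 50%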;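 further: temperature-sensitive mutant grown at 25 °C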
TIM10 inh: inhibits growth of TIM10 yeast strain | S. cerevisiae TIM10 strain growth, BacTiter-Glo luminescence, 24 h | inhibition, % at 10 µM | 1.4% of 330,000 active | AID 463195;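 active means inhibition of 40% or more at the single tested concentration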;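 further: wild-type TIM10 isogenic control strain grown at permissive 25 °C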
tim10-1 confirm: confirmation of tim10-1 mutant yeast growth inhibitors; shares compounds with tim10-1 inh; S. cerevisiae tim10-1 ts strain growth, BacTiter-Glo, 24 h; inhibition, % at 20 µM; 56% of 7,400 active;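 active means inhibition of yeast growth at or above a set limit in either of two repeat tests at 20 µM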;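 further: tim10-1 mutant grown at permissive 25 °C to find synthetic lethal compounds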
tim10 confirm: confirmation of TIM10 yeast growth inhibitors; S. cerevisiae tim10 strain growth, BacTiter-Glo luminescence, 24 h; 63% of 4,600 active; AID 463215; shares compounds with TIM10 inh; inhibition, % at 10 µM;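 active means inhibition of yeast growth at or above a set limit in either of two replicates at 10 µM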; further: this counterscreen used the strain with wild-type TIM10
tim23-1 confirm: tim23-1 yeast growth inhibition, confirmed. inhibition, % at 20 µM. shares compounds with tim23-1 inh. 83% of 4,400 active. AID 463218. S. cerevisiae tim23-1 growth, BacTiter-Glo luminescence, 24 h;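 active means inhibition above about 39% in either of two replicate wells at 20 µM, limit read from the data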;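 further: temperature-sensitive tim23-1 mutant grown at 25 °C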
Large screens that a line does not name were inactive (follow-up assays come after a bar, where shown).

COc1ccccc1C(=O)COC(=O)Cc1c[nH]c2ccccc12	none (no result: PfHsp90 set2)
CCCC(=O)C1=C(O)C(C(=O)OC)C(C)(C)CC1=Nc1ccc(C)cc1 (configuration not stated)	none
O=C(NCCCN1CCCC1=O)c1cccc(S(=O)(=O)N2CCN(c3ccc(F)cc3)CC2)c1	none
Cc1c(N2C(=O)/C(=C/c3ccc(N(C)C)cc3)N(C)C2=S)c(=O)n(-c2ccccc2)n1C	none (no result: tim10-1 inh, SKKanGAS inh, NLRP3 yeast inh, tim23-1 inh, TIM10 inh)
Cc1ccc(-c2nc3sc4c(c3c(=O)n2N)CCCC4)cc1	none
Cn1nnnc1N=N/C(=N/Nc1ccccc1)c1ccccc1	tim10-1 inh 55, PfHsp90 set2 97, tim23-1 inh 75, TIM10 inh 69 | tim10-1 confirm inactive | tim10 confirm 70 | tim23-1 confirm 60
COc1ccc([C@H]2CC(=O)C=C(c3ccc(Cl)c(C(F)(F)F)c3)C2)cc1OC	none (no result: SKKanGAS inh)
COCc1cc(=O)[nH]c(/N=C(\N)Nc2c(F)cccc2F)n1	none (no result: PfHsp90 set2)
O=C(COC(=O)CN1C(=O)NC2(CCCCC2)C1=O)Nc1cc(F)ccc1F	none (no result: SKKanGAS inh)
Cc1cccn2c(=O)c(C(=O)NC3CCCCC3)c(O)nc12	tim10-1 inh 43, tim23-1 inh 55 | tim10-1 confirm inactive | tim23-1 confirm 44
CCOC(=O)C1CCN(C(=O)c2cccc(N3C(=O)NC4CC3(C)Oc3ccc(C)cc34)c2)CC1 (configuration not stated)	none
COc1ccc(C2SCCN2S(=O)(=O)c2ccc(NC(C)=O)cc2)cc1 (configuration not stated)	none
COc1cccc(/C=C2\SC(=S)N(CCCC(=O)N(CCO)c3ccccc3)C2=O)c1	tim10-1 inh 44, tim23-1 inh 50 | tim10-1 confirm inactive | tim23-1 confirm 54
O=C(Nc1nnc(Cc2ccccc2)s1)c1ccco1	tim10-1 inh 50, tim23-1 inh 54 | tim10-1 confirm 29 | tim23-1 confirm 43
CC1=C(CC(=O)c2ccccc2)C(=O)c2ccccc2C1=O	tim10-1 inh 48.1, tim23-1 inh 64.4 (no result: PfHsp90 set2) | tim10-1 confirm 42.0 | tim23-1 confirm 69.2
CC(=O)O/N=C(/c1nonc1N)N1CCN(c2ccc([N+](=O)[O-])cc2Cl)CC1	tim10-1 inh 62, tim23-1 inh 63, TIM10 inh 75 | tim10-1 confirm 67 | tim10 confirm 85 | tim23-1 confirm 75
NC(=O)SCC(=O)Nc1ccc(Cl)c(Cl)c1	tim10-1 inh 71, tim23-1 inh 80 (no result: SKKanGAS inh) | tim10-1 confirm 31 | tim23-1 confirm 76
CCCNC(=O)c1nnsc1S(=O)c1ccc(Cl)cc1 (configuration not stated)	tim10-1 inh 91, PfHsp90 set2 105, tim23-1 inh 82, TIM10 inh 83 | tim10-1 confirm 87 | tim10 confirm 96 | tim23-1 confirm 91
NNc1nc(-c2ccccc2Cl)c2cc(Br)ccc2n1	tim10-1 inh 49, tim23-1 inh 57, TIM10 inh 41 | tim10-1 confirm 37 | tim10 confirm 30 | tim23-1 confirm 43
CCc1nc2sc3ccccc3c(=O)c2c(=O)n1Cc1ccc(OC)cc1	tim10-1 inh 40, tim23-1 inh 53 | tim10-1 confirm 31 | tim23-1 confirm 41
O=C(NCCC1=CCCCC1)c1ccc(Cl)c(S(=O)(=O)Nc2ccccc2)c1	none
CCC(C(=O)O/N=C(\N)c1ccc(C)cc1)c1ccccc1 (configuration not stated)	tim10-1 inh 68.7, tim23-1 inh 54.1, TIM10 inh 64.5 | tim10-1 confirm 60.9 | tim10 confirm inactive | tim23-1 confirm 67.6
Cc1cc(NCCCN2CCOCC2)n2ncc(-c3ccccc3)c2n1	none
NC(=O)c1cccc(N=Cc2cc(Cl)cc(Cl)c2O)c1	none (no result: tim10-1 inh, NLRP3 yeast inh, tim23-1 inh, TIM10 inh)
COc1cccc(-c2sc3ccc(OC)cc3c2-c2ccc(OCCN3CCCC3)cc2)c1	tim10-1 inh 40, tim23-1 inh 70 (no result: SKKanGAS inh, NLRP3 yeast inh) | tim10-1 confirm 38 | tim23-1 confirm 46
COc1cccc(NC(=O)COc2coc(CN3CCc4ccccc4C3)cc2=O)c1	none
Cc1ccc(N2C(=O)N3[C@H](c4ccc(F)cc4)[C@@H]4C(=O)N(C5CCCCC5)C(=O)[C@@H]4[C@]3(Cc3ccccc3)C2=O)cc1	none
Cc1ccc(-c2cc(C(=O)N3N=C(C(F)F)CC3(O)C(F)F)c3ccccc3n2)cc1C (configuration not stated)	tim10-1 inh 50, PfHsp90 set2 113, tim23-1 inh 52 | tim10-1 confirm inactive | tim23-1 confirm inactive
COc1ccc(-c2cc(C(=O)N3CCCCCC3)c3ccccc3n2)c(OC)c1	tim10-1 inh 42, tim23-1 inh 54 | tim10-1 confirm inactive | tim23-1 confirm 48
CCOC(=O)c1sc(-c2ccc(C(F)(F)F)cc2)nc1O	tim10-1 inh 46, PfHsp90 set2 106, tim23-1 inh 74 | tim10-1 confirm inactive | tim23-1 confirm inactive
COc1ccc(-c2oc3cc(O)c(OC)c(O)c3c(=O)c2OC)cc1O	none (no result: tim10-1 inh, SKKanGAS inh, NLRP3 yeast inh, tim23-1 inh, TIM10 inh)
CN(C)c1ccc(C2(c3ccc(N(C)C)cc3)OC(=O)c3cc(N)ccc32)cc1	none
CCOC(=O)CNc1c(-c2ccccc2)nc2ccc(Cl)cn12	tim10-1 inh 40.4, tim23-1 inh 51.3, TIM10 inh 40.3 | tim10-1 confirm 32.8 | tim10 confirm inactive | tim23-1 confirm 51.0
Cc1ccc(N=N/C(=C\O)C(=O)c2ccc(Cl)cc2)cc1	tim10-1 inh 48, PfHsp90 set2 107, SKKanGAS inh inconclusive, tim23-1 inh 60 | tim10-1 confirm 42 | tim23-1 confirm 63
COc1cccc(-n2nc(C#N)c(Cl)cc2=O)c1	tim10-1 inh 68, tim23-1 inh 62, TIM10 inh 55 | tim10-1 confirm 56 | tim10 confirm 39 | tim23-1 confirm 63
O=C(Oc1cccc2c(O)cccc12)c1ccccc1	tim10-1 inh 46.6, SKKanGAS inh inconclusive, tim23-1 inh 79.0 (no result: PfHsp90 set2) | tim10-1 confirm inactive | tim23-1 confirm 50.1
CC(C)Cn1c2c(c(O)c(C(=O)Nc3ncccc3O)c1=O)CCCC2	tim10-1 inh 40, SKKanGAS inh 89, tim23-1 inh 55, TIM10 inh 50 | tim10-1 confirm 43 | tim10 confirm 57 | tim23-1 confirm 61
O=C(/C=C/c1ccc(Cl)cc1Cl)n1cccn1	tim10-1 inh 56, tim23-1 inh 66, TIM10 inh 53 | tim10-1 confirm 58 | tim10 confirm inactive | tim23-1 confirm 84
CCOc1ccccc1-c1nnc(SCC(=O)NC2CC2)n1CC	none
COc1ccc(NC(=S)NC(C)c2ccncc2)cc1OC (configuration not stated)	none

Compound activity from PubChem BioAssay.
